Data on 39 compounds can be found in PubChem BioAssay (Tox21).

Structures are written as SMILES. Several values for one entry are separate records, joined by “and”; a condition that tells them apart may be missing. Equal values may be shown once. Results filed as inconclusive are left out. Where a call stands in place of a potency, no number is given. The source holds several records for some structures; these can differ, active in one and inactive in another. Activity calls are given as the source filed them. Calls come from the whole dose curve; as a rule, active = well fitted cell-killing curve with a large enough effect in the repeat runs; inconclusive = weak or mixed curves, or effect the other way; inactive = flat fitted curve, though single readings scatter.
Potency is the fitted concentration of half-maximal effect.

The nature of this test: qHTS RealTime-Glo MT Cell Viability Assay in HepG2 cells - 40 hour (AID 1224870). Note: nearly all actives have a fitted effect of over 50% in size. As to conditions: RealTime-Glo luminescence; series mostly up to 76.8 µM. From the text: National Center for Advancing Translational Sciences [NCATS]
NIH Chemical Genomics Center [NCGC]
U.S. Environmental Protection Agency [EPA]
National Institutes of Environmental Health Sciences [NIEHS]
National Toxicology Program [NTP]
U.S. Food and Drug Administration [FDA]
Measure of cell viability is critical in the cell-base assay. Analysis of cell viability is necessary for the characterization of cell responses to cytotoxic drugs and environmental stress. A RealTime-Glo MT Cell Viability Assay to monitor cell viability in real time of continues cell culture during 40 hours of compound treatment was used to screen Tox21 10K library compounds in HepG2 cells. The RealTime-Glo MT Cell Viability Assay is a nonlytic, homogeneous, bioluminescent method to measure cell viability in real time using a simple, plate-based method. The assay involves adding NanoLuc luciferase and a cell-permeant prosubstrate to cells in culture. Viable cells reduce the proprietary prosubstrate to generate a substrate for NanoLuc luciferase. This substrate diffuses from cells into the surrounding culture medium, where it is rapidly used by the NanoLuc Enzyme to produce a luminescent signal. The signal correlates with the number of viable cells, making the assay well suited for cytotoxicity studies.
Tox21 Assay Protocol Summary:
The mixture of HepG2 cell suspension and reagents were dispensed at 600cells/6 ul/well in 1536-well tissue culture treated black solid bottom plates using a Multidrop dispenser. After the assay plates were incubated at a 37 C/5% CO2 incubator for 5 hours, 23 nL of compounds dissolved in DMSO, positive and negative controls was transferred to the assay plate by a pintool work station. The plates were incubated at 37 C for 40 hours. The luminescence intensity were measured at 0h, 8h, 16h, 24h, 32h and 40h time points using ViewLux plate reader during compound treatment.
On the technique in general: Quantitative high-throughput screening tests each substance at several concentrations.
Turning to `NCCOCCO`, the Potency result was “inactive”.

With `CCC(Cc1c(I)cc(I)c(N)c1I)C(=O)O` (stereo not given), the Potency entry was “inactive”.

For the compound `Cc1cccc(Nc2ccccc2C(=O)O)c1C`, the Potency result was “inactive”.

As to `FC(F)(F)C(Cl)Br` (stereo not given), the Potency result is “inactive”.

Take `O=C(O)c1cc(=O)[nH]c(=O)[nH]1`: the Potency result is “inactive”.

Turning to `CC(C)(C)c1cccc(C(C)(C)C)c1O`, the Potency entry was “inactive”.

As to `NCCS(=O)(=O)O`, the Potency entry is “inactive”.

On to `C=C[Si](OCCOC)(OCCOC)OCCOC`, for which the Potency entry is “inactive”.

For `Nc1ccc2c(O)cc(S(=O)(=O)O)cc2c1`, the Potency entry was “inactive”.

Take `COC(=O)CC(=O)OC`: the Potency result was “inactive”.

For the compound `CCCCCCC(C)O` (stereo not given), the Potency result was “inactive”.

For the compound `O=[Se](O)O`, the Potency is 21.9 µM (active) and the activity change, negative = cytotoxic is 2.31% [at 15.8 µM] (inactive).

Take `CCCCCCCCCCCCCO`: the Potency result was “inactive”.

Regarding `CC/C(=C(/CC)c1ccc(O)cc1)c1ccc(O)cc1`, the Potency entry was “inactive”.

Regarding `COc1ccc(-c2coc3cc(O)cc(O)c3c2=O)cc1`, the Potency result was “inactive”.

As for `Cc1ccc(C)c(O)c1`, the Potency entry is “inactive”.

In the case of `O=C1OC2(c3ccccc31)c1cc(I)c(O)c(I)c1Oc1c2cc(I)c(O)c1I`, the Potency was 24.6 µM (active) and 12.4 µM (active) and 29.8 µM (active).

With `Nc1cc(Cl)c(N)c(Cl)c1`, the Potency entry was “inactive”.

As to `CC(=O)Oc1c(C)c(C)c2c(c1C)CC[C@@](C)(CCC[C@H](C)CCC[C@H](C)CCCC(C)C)O2`, the Potency entry is “inactive”.

`O=S1(=O)CCCO1`: the Potency entry was “inactive”.

Take `Brc1nc2ccccc2s1`: the Potency entry was “inactive”.

Consider `CCCCCC=O`, for which the Potency result was “inactive”.

Consider `NCCN`, for which the Potency result is “inactive and 13.8 µM (active)”.

With `CC(=O)[C@H]1CC[C@H]2[C@@H]3CC=C4C[C@@H](O)CC[C@]4(C)[C@H]3CC[C@]12C`, the Potency result was “inactive”.

As for `CC(=O)Nc1ccc2c(c1)Cc1cc(NC(C)=O)ccc1-2`, the Potency entry was “inactive”.

Regarding `COc1cc([C@H]2Oc3cc([C@H]4Oc5cc(O)cc(O)c5C(=O)[C@@H]4O)ccc3O[C@@H]2CO)ccc1O`, the Potency entry was “inactive”.

As for `Cc1ccc([N+](=O)[O-])c(C)c1`, the Potency result was “inactive”.

As for `OC[C@@H](O)[C@@H](O[C@@H]1O[C@H](CO)[C@H](O)[C@H](O)[C@H]1O)[C@H](O)[C@@H](O)CO`, the Potency result was “inactive”.

Take `[Na+]`: the Potency entry was “inactive and 38.9 µM (active)”.

For `IC(I)I`, the Potency is 21.8 µM (active) and 4.9 µM (active).

Regarding `CCCOCCO`, the Potency result is “inactive”.

For the compound `Cc1ccc(N)c([N+](=O)[O-])c1`, the Potency entry is “inactive”.

As to `COC(=O)c1ccc(C)cc1`, the Potency entry is “inactive”.

In the case of `CC(C)[C@@H]1CC[C@@H](C)CC1=O`, the Potency result was “inactive”.

Take `CCCCCCCCCCC(CO)CCCCCCCC` (stereo not given): the Potency result is “inactive”.

As for `Nc1ccc2c(c1)C(=O)c1ccccc1C2=O`, the Potency entry is “inactive”.

Take `OCCNCCO`: the Potency entry was “inactive”.

As for `CCCCCCCC/C=C\CCCCCCCC(=O)O`, the Potency result is “inactive”.

For `CC1(C)O[C@@H]2C[C@H]3[C@@H]4C[C@H](F)C5=CC(=O)C=C[C@]5(C)[C@@]4(F)[C@@H](O)C[C@]3(C)[C@]2(C(=O)CO)O1`, the Potency entry is “inactive”.
